Hits are enriched below; roughly 2.4% of the tested compounds scored in any of these assays.
TGFb SMAD3 inh: blocks TGF-b signaling. HepG2 CAGA-GFP TGF-b/SMAD3 reporter, GFP fluorescence, 18 h; TGF-beta stimulated, 500 pg/mL final. hit rate 1.2% among 410,000. AID 588855. Potency, µM (highest dose often 46.1 µM), for the others: at the highest dose activity, negative = inhibition, actives largely listed as inhibitors; note: % is set by controls: 0 for no effect and ±100 for the full control effect; nearly all actives have a fitted effect of over 65% in size
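HEPG2 CAGA-GFP reporter cells (1000/well, DMEM with 1% FBS) received compounds, then recombinant TGF-beta at 500 pg/mL final for 18 hours at 37 degrees C. Per-cell GFP summed per well was normalised to unstimulated and stimulated DMSO controls before curve fitting.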
S2 tox: viability counter-screen for ATXN expression inhibitors. S2 cells (HEK-293 line with an ATXN2-luciferase reporter) viability, CellTiter-Fluor protease fluorescence, 24 h. Potency, µM (titrated, usually from 56.7 µM), most hits filed as cytotoxic. hit rate 0.49% among 400,000. AID 651635; note: nearly all actives have a fitted effect of over 40% in size
Anesthetic bind: candidate novel general anesthetic via apoferritin binding; hit rate 0.074% among 350,000; apoferritin/1-aminoanthracene competitive binding, fluorescence; Potency, µM (highest dose often 77.5 µM), for the others: at the highest dose activity change, negative = displacement, most hits filed as inhibitors; P02791; note: % is set by controls: 0 for no effect and ±100 for the full control effect; nearly all actives have a fitted effect of over 20% in size
Target sequence (P02791 2-175 limits assumed): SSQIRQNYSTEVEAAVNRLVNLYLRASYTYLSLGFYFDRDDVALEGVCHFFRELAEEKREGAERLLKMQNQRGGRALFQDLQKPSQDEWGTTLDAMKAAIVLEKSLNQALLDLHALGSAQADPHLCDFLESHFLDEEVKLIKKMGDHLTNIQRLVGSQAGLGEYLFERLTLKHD
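Horse-spleen apoferritin (10 uM) was mixed with 50% saturated 1-aminoanthracene in PBS, exposed to compounds for 10 min at room temperature, and read for fluorescence (ex 380 nm, em 535 nm). Competitive displacement was fitted with a four-parameter Hill equation.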
ATXN2 expr inh: ATXN2 expression inhibition; AID 1745845; HEK-293 ATXN2-luciferase reporter, luminescence, 24 h; Potency, µM (highest dose often 57 µM), for the others: at the highest dose activity change, negative = inhibition, hits mostly inhibitors; hit rate 0.72% among 360,000; note: % is set by controls: 0 for no effect and ±100 for the full control effect; nearly all actives have a fitted effect of over 55% in size
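qHTS (up to 57 uM final) was run with 24 h compound exposure of reporter cells at 37 °C. Each well was multiplexed: SteadyGlo luminescence measured ATXN2-luciferase expression after a fluorogenic Gly-Phe-AFC viability readout (25 uM final).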
HepG2 tox: counter-screen for TGF-b inhibitors: cytotoxicity in HepG2 cells | HepG2 CAGA-GFP viability, ATP luminescence, 18 h | Potency, µM (series often up to 46.1 µM), inactives show at the highest dose activity change, negative = cytotoxicity, hits mostly cytotoxic | hit rate 0.76% among 410,000 | AID 588856
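CellTiter-Glo luminescence gave cytotoxicity after 18 hours at 37 degrees C. The cells were HepG2 CAGA-GFP in 1% FBS DMEM, stimulated with 500 pg/mL TGF-beta after compound addition. %Activity was normalised to no-cell wells (complete cell-killing) and DMSO (no toxicity), and curves were fitted and classified.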
Starred values were filed as active, the others as inactive; i = inactive; ? = inconclusive; nt = not tested or not shown; [ ] = another dose, or the depositor's remark. Calls come from the whole dose curve; as a rule, active = well fitted curve in the direction sought with a large enough effect; inconclusive = small, poorly fitted or top-dose-only effect, or another doubt; inactive = no such curve, though single readings can be large; an effect the other way counts as inactive or inconclusive. Potency is the fitted concentration of half-maximal effect.

SMILES	TGFb SMAD3 inh	S2 tox	Anesthetic bind	ATXN2 expr inh	HepG2 tox
COc1cc(C2c3c(n[nH]c3C)C(=O)N2c2ccc(C)cc2)ccc1O (stereo not given)	?	i	-11%	-14%	-16%
COc1ccc(CCC(C)NCCc2ccc(Cl)cc2Cl)cc1 (stereo not given)	?	nt	-23%	nt	16µM*
CC1Oc2ccccc2N(CC(=O)NC2CCCCC2)C1=O (stereo not given)	10%	i	-8%	39%	1%
COc1ccc(C(=O)C2CCN(CC(=O)Nc3cc(C)cc(C)c3)CC2)cc1	-26%	i	-12%	-30%	-20%
CCc1ccc(OCC(=O)N(Cc2cccs2)c2ccc(Cl)cc2)cc1	16µM*	?	90%	-31%	-33%
CCCCCCCCCCCCCC[N+](C)(C)C	nt	?	nt	22µM*	nt
COCCCOc1cc(NCc2ccccc2)c2ncn(C(C)C)c2c1	7%	i	nt	-3%	-2%
C[C@@H]1CN([C@@H](C)CO)C(=O)c2cc(Br)cnc2O[C@@H]1CN(C)Cc1ccc(Oc2ccccc2)cc1	?	25µM*	nt	-38%	-35%
O=C(c1cccs1)N1CCN(C(=O)c2cccs2)C1=S	6.3µM*	nt	nt	?	-50%
C[C@@H](c1ccccc1)N1C[C@H](COCc2ccccc2)Oc2cc(N3CC[C@H](N(C)C)C3)ccc2S1(=O)=O	nt	16µM*	nt	?	nt
COc1cccc(C2CC(=O)Nc3cc4c(cc32)CCC4)c1 (stereo not given)	-25%	?	-19%	nt	-18%
Cc1nn2c(NCCN(C)C)c3c(nc2c1-c1ccccc1)CCCC3	11µM*	nt	-1%	-3%	-68%
CC(C)CC(N)c1csc(Nc2ccc(C(=O)N(C)Cc3ccccc3)cn2)n1 (stereo not given)	?	28µM*	nt	28µM*	-109%
CCN1C(C)=C(C(=O)OC)C(c2ccccc2)N2C(=O)[C@@]3(C(=O)OC)O[C@@]12C1C(=O)N(C)C(=O)C13 (stereo not given in full)	nt	nt	2%[15.3 µM]	nt	nt
CCOc1ccc(CNC(=O)c2cnc3sc(N4CCOCC4)nn3c2=O)cc1	-7%	nt	-9%	nt	-2%
Cc1ccc(Cc2c(C)nc3c(-c4ccccc4)c(C)[nH]n3c2=O)cc1	?	?	42%	16µM*	-35%
O=C(Nc1nc2ccccc2n1CCN1CCOCC1)c1cccc([N+](=O)[O-])c1	nt	nt	nt	22µM*	nt
COC(=O)[C@H](Cc1ccccc1)NC(=O)c1ccc2ccccc2n1	-1%	i	-19%	5%	2%
Cc1cc(C)cc(NS(=O)(=O)c2ccc3[nH]cc(C(=O)NCCc4ccccc4)c(=O)c3c2)c1	-26%	?	?	-15%	-23%
O=C(CCl)Nc1cccc(S(=O)(=O)N2CCCCCC2)c1	?	25µM*	-23%	?	-65%
O=C1CN(CC(=O)N2CCCCC2)c2ccccc2O1	?	i	-21%	3%	22µM*
O=C(NCCN1Cc2ccccc2OC(c2ccsc2)C1)c1ccc2[nH]ccc2c1 (stereo not given)	nt	i	nt	nt	nt
CC(=O)N[C@@H](Cc1c[nH]c2ccccc12)C(=O)NC1CC1	-1%	i	0%	6%	8%
Cn1c(=O)c(C(=O)NNC(=O)c2ccc(Br)cc2)c(O)c2ccccc21	7.1µM*	?	-2%	-11%	-44%
CCOC(=O)c1ccc(N2C(=O)c3n[nH]c(-c4cccs4)c3C2c2cccc(OC)c2)cc1 (stereo not given)	1.8µM*	?	-17%	?	-51%
SMILES	TGFb SMAD3 inh	S2 tox	Anesthetic bind	ATXN2 expr inh	HepG2 tox
O=C(Nc1ccccc1C(=O)N/N=C/c1ccco1)c1ccccc1	11%	i	-11%	-7%	-41%
CCCCCN1CSC(=S)N(Cc2ccccc2)C1	10µM*	?	-1%	-30%	-9%
C=CCOc1ccccc1C(=O)/C=C1/C(=O)Nc2ccccc21	?	?	-21%	-14%	6.3µM*
O=[N+]([O-])c1ccc(Nc2nc(NCCN3CCOCC3)nc(Nc3ccc(I)cc3)n2)cc1	6%	nt	nt	nt	-44%
CC1(C)CC(=O)C(CO)=C(c2cccc3ccccc23)C1=O	0%	i	nt	6%	3%
COc1ccc(C)cc1NC(=O)COC(=O)c1c(C)nn(-c2ccccc2)c1C	-9%	?	nt	22µM*	-15%
CC(O)(C#Cc1ccc2c(c1)N(c1nc(N)ncc1Cl)CC2)c1nccs1 (stereo not given)	nt	nt	nt	-17%	nt
Cc1c([N+](=O)[O-])cnc2ccccc12	-23%	nt	nt	nt	-66%
C[C@@H](c1ccccc1)N1C[C@H](COCc2ccccc2)Oc2cc(N3CC[C@@H](N(C)C)C3)ccc2S1(=O)=O	nt	22µM*	nt	28µM*	nt
N#Cc1cc(Oc2cccc3cccnc23)c(-n2nnc3ccccc32)cc1C#N	6.3µM*	i	-15%	?	-94%
O=C(CNC(=O)c1ccc2c(c1)OCCO2)N/N=C/c1cccc(Br)c1	-19%	i	5.6µM*	-25%[11.3 µM]	4%
Cc1cc(C)n(-c2cccc(C(=O)NCC3Cc4cccc(-c5ccccn5)c4O3)c2)n1 (stereo not given)	nt	i	nt	nt	nt
CCn1c(NCc2ccc(OC)c(OC)c2)nc2ccccc21	-20%	nt	4%	nt	-24%
CC1=C(C(=O)O)N2C(=O)[C@@H](NC(=O)[C@H](N)C3=CCC=CC3)[C@H]2SC1	nt	i	nt	11%	nt
CNC(=O)/C(C#N)=C/c1c(N(Cc2ccccc2)Cc2ccccc2)nc2c(C)cccn2c1=O	13µM*	?	-16%	-7%	6%
CC1=C(C)/C(=N\OS(=O)(=O)c2ccc(C)cc2)C=CC1=O	2.8µM*	8.9µM*	-1%	?	4µM*
C=CC[C@@H](Cc1ccc(F)cc1)C(=O)OC[C@@H]1CCCN1C(=O)[C@H](CC=C)CC(=O)N(CCO)Cc1ccccc1	?	20µM*	nt	?	-27%
CCN(CC)CCOC(=O)c1ccc(NC(=O)c2nn(-c3ccc(C)cc3)c(=O)c3c2c2ccccc2n3C)cc1	4.5µM*	nt	?	nt	3.5µM*
Cc1cccc2sc(N(CCN(C)C)C(=O)/C=C/c3cccs3)nc12	?	i	27%	-11%	-45%
O=C(NCCc1cccs1)C1CC(c2cccc(F)c2)=NO1 (stereo not given)	-5%	i	-16%	6%	-15%
CN(c1ccc(Cl)cc1)c1cc(=O)n(C)c2ccccc12	-23%	i	-23%	1%	-21%
